Consider eleven compounds from PubChem BioAssay (EPA / NIEHS).

The structures appear in SMILES notation. Active and inactive are the calls of the source. The calls were made as follows: active = hit-call score of the fitted dose curve at least 0.9, where 1 is the maximum; inactive = score below 0.9.

This experiment can be described thus: CCTE_Shafer_MEA_acute_per_network_burst_electrodes_number_mean: CCTE's Neural Acute Assay for Mean Number of Electrodes in a Network Burst, Shafer Lab (AID 2284021).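 Also: curves fitted for decreases only so hits reduce electrodes per burst.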 How it is done: CCTE_Shafer_MEA_acute assay is conducted using Axion Biosystems 48 well microelectrode array (MEA) plates and Maestro recording system. Each well of the MEA plate contains a grid of 16 microelectrodes embedded in the culture surface. Electrically active cells, such as neurons, can be cultured over the electrodes, and electrical activity in these cells can be recorded extracellularly. The spontaneous firing of neurons is captured from each electrode on a microsecond timescale providing both temporally and spatially precise data. […] The CCTE_Shafer_MEA_acute assay uses primary cultures of rat cortical neurons. As these cultures mature over time, neural networks develop functional activity and form cohesive networks in which electrical activity can be highly coordinated. Baseline 40-minute recordings are made on days post-plating 13 or 15, followed by a secondary 40-minute recording after chemical exposure.CCTE_Shafer_MEA_acute_per_network_burst_electrodes_number_mean is a component of the CCTE_Shafer_MEA_acute assay. It measures the average number of electrodes with activity during a network burst (a temporally-clustered group of action potential firing across multiple electrodes) in a recording in a microelectrode array (MEA) using Axion Biosystems Maestro 768 channel amplifier with the AxIS adaptive spike detector. The recordings before and after chemical treatment are used to calculate a percent change in the mean number of electrodes participating in network bursts in each well.Data from the assay component CCTE_Shafer_MEA_acute_per_network_burst_electrodes_number_mean was analyzed into 1 assay endpoint. This assay endpoint, CCTE_Shafer_MEA_acute_per_network_burst_electrodes_number_mean, was analyzed in the negative analysis fitting direction relative to DMSO as the negative control and baseline of activity. Using a type of functional reporter, gain or loss-of-signal activity can be used to understand electrical activity.
Spontaneous activity in the cortical cultures was recorded using an Axion Biosystems Maestro 768 channel amplifier and Axion Integrated Studios (AxIS) v1.8 (or later) software. The amplifier recorded from all channels simultaneously (gain = 1200 x; sampling rate = 12.5 kHz/channel): raw signals were filtered with a Butterworth band-pass filter (300-5000 Hz), which filters out slower local field potentials leaving only fast potentials, i.e., "spikes", arising from extracellular currents associated with action potentials (Pine 2006; Wheeler and Nam 2011). On-line spike detection of filtered signals was conducted with the AxIS adaptive spike detector, using a threshold of 8x the root mean squared (rms) noise on each channel. Any electrodes with rms noise levels greater than 5 uV were grounded (e.g., no data were recorded). Once grounded, an electrode was grounded for the duration of the experiment. All recordings were conducted at 37 C. Wells were deemed usable if on the day of the exposure >/= 10 electrodes were active (defined as >/= 5 spikes/min). On DIV 13 or 15, a minimum of three wells from one cortical culture preparation were treated with each compound (0.03-40 uM). Prior to recording baseline activity, each mwMEA plate was placed in the Maestro at 37 C and allowed to sit for 20 min while firing rates stabilized. Baseline activity (40 min) was recorded before the addition of each compound. An additional 40 min of spontaneous activity was recorded in the presence of each compound. Changes in network parameters relative to baseline were assessed following compound treatment.
Take `N[C@@H](CCC(=O)O)C(=O)O`: the result was inactive.

`CC(=O)c1ccc(C)cc1`: the result was inactive.

In the case of `CCCCN(CCO)CCO`, the call was inactive.

Regarding `CCCO[Si](OCCC)(OCCC)OCCC`, the outcome was inactive.

For the compound `CCn1cc(C(=O)O)c(=O)c2ccc(C)nc21`, the result was inactive.

For `CC(C)(CO)CO`, the compound was called inactive.

As to `CCCCOCCOCCO`, the outcome was inactive.

For `CC(C)CCCC(C)(C)O`, the result was inactive.

As to `O=C(c1ccc(OCCN2CCCCC2)cc1)c1c(-c2ccc(O)cc2)sc2cc(O)ccc12`, the call was inactive.

As for `CC/C(=C(\c1ccccc1)c1ccc(OCCN(C)C)cc1)c1ccccc1`, the result was inactive.

`c1ccc(OCCOc2ccccc2)cc1`: the compound was called inactive.
